# Giardia kill – Giardia lamblia killing; actives 0.15% (n = 340,000); activity change, % at 7.66 µM, hits read low; AID 540267; Giardia lamblia trophozoite viability; in the data active = activity change below about -80%; inconclusive = between about -30% and that limit;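 also: parasites exposed to compound for two days anaerobically before the ATP read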
#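 Giardia lamblia trophozoites (100 cells/well) were incubated with compounds for 48 h at 37 deg C under anaerobic conditions. Viability was read as ATP content by one-step luminescence after 15-30 min at room temperature.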
# FBPA coupling cs – counter-screen for Giardia aldolase inhibitors: coupling enzyme system; coupling enzyme system counterscreen, AmpLite Red fluorescence; activity change, negative = inhibition, % at 58.2 µM, hits read low; actives 0.67% (n = 290,000); in the data active = activity change below about -30%
#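 Fluorescence at 525 nm excitation and 598 nm emission measured inhibition of the coupled detection system without aldolase. Compounds (at 57.5 uM final) were preincubated 10 min at room temperature with coupling enzyme reagent before a 20 min substrate/AmpLite Red step.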
# Sfp PPTase inh – blocks B. subtilis Sfp PPTase activity | Biochemical Sfp PPTase activity, qHTS | AID 1490 | Q9F4F7 | Potency, µM, inactives show largest response in the series, negative = inhibition, actives largely listed as inhibitors | actives 3.5% (n = 310,000);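 also: the enzyme is Sfp with the accession as filed and its product quenches rhodamine fluorescence; potency is read from the fitted curve at half-maximal effect; 0% = enzyme reaction without inhibitor and -100% = no enzyme wells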
#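 After 15 min at room temperature with compound, 15 nM Sfp received 5 uM rhodamine-CoA plus 12.5 uM BHQ-2-ybbR (50 mM Hepes pH 7.6, 10 mM MgCl2). Rate came from the fluorescence difference over 30 min, ex 525/em 598 nm.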
# ELG1 DNA repair – inhibitors of ELG1-dependent DNA repair in HEK293T cells; HEK293T ELG1-luciferase reporter, luminescence, 16 h; DNA damage induced by 5-fluorouridine; Potency, µM (highest dose often 46.1 µM), for the others: top-dose activity change, negative = inhibition, hits mostly inhibitors; actives 2.3% (n = 330,000); AID 504467; also: potency is read from the fitted curve at half-maximal effect; nearly all actives have a fitted effect of over 55% in size
#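 Quantitative HTS, concentration-response format. 2,000 cells/well co-treated with 5-fluorouridine and compound, 16 hr in 5% CO2 at 37 °C; ONE-Glo luminescence read after 30 min.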
# Numbers without * were called inactive; ? = inconclusive; · = no result given. Only some compounds are listed: those with a hit (about 5.5% of all), similar ones and a draw of the others. Unless noted, calls follow the shape of the dose curve; as a rule, active = well fitted curve in the direction sought with a large enough effect; inconclusive = small, poorly fitted or top-dose-only effect, or another doubt; inactive = no such curve, though single readings can be large; an effect the other way counts as inactive or inconclusive. Unless noted, % is scaled to controls: 0 for no effect and ±100 for the full control effect.
SMILES,Giardia kill,FBPA coupling cs,Sfp PPTase inh,ELG1 DNA repair
C=CC(=O)Nc1sc2c(c1C(N)=O)CCCC2,-1,·,·,?
O=C(CNS(=O)(=O)c1ccccc1)N/N=C/c1ccccc1[N+](=O)[O-],-8,-1,-6%,-6%
Cc1cc(NC(=O)Nc2ccc3c(ccn3C)c2)sn1,-9,1,79µM*,·
C=CCn1c(-c2ccccc2)c[nH]c1=S,-1,-3,79µM*,?
NS(=O)(=O)c1ccc(NC(=O)/C=C/c2ccco2)cc1,-17,-2,20µM*,16%
CC1=CC(=O)C(C(C)C)=C/C1=N/OC(=O)c1cccc([N+](=O)[O-])c1,-7,-14,?,-6%
COc1ccc(S(=O)(=O)N2CCC(C(=O)Nc3ccccc3C)CC2)c2cccnc12,4,-6,3%,18µM*
O=C(O)c1nn(-c2cccc(C(F)(F)F)c2)ccc1=O,-14,3,6%,-11%
CCNC1=C(Cl)C(=O)c2ccccc2C1=O,-6,-33*,-7%,-14%
CC1=CC(=O)c2c(O)ccc(O)c2C1=O,·,-22,25µM*,-9%
O=C(N/N=C/C=C\c1ccco1)c1cccs1,15,-20,22µM*,?
NCCCC[C@H](NC(=O)[C@H](CS)NC(=O)[C@@H](N)Cc1cnc[nH]1)C(=O)N[C@@H](Cc1ccccc1)C(=O)N[C@@H](Cc1c[nH]c2ccccc12)C(=O)N[C@@H](Cc1c[nH]c2ccccc12)C(=O)O,·,1,14%,·
COc1ccc(CCN2CC(C(=O)Nc3cc(F)ccc3F)CC2=O)cc1OC (stereo not given),31,·,·,1%
CCCCCn1c(=O)[nH]c2cc(C(=O)N3CCN(CC)CC3)ccc2c1=O,-2,-2,6%,-6%
CC1CCCCN1C(=O)NC1CC(=O)N(c2ccc3c(c2)OCCO3)C1 (stereo not given),-10,·,·,-11%
Cc1cc(C)c2nc3s/c(=C/c4ccc5c(c4)n(C)c(=O)n5C)c(=O)n3c2c1,·,-1,20µM*,18%
CCOC(=O)c1sc(=S)n(C)c1NC(=O)c1ccc(OC)cc1,32,-18,13µM*,0%
COc1cc(O)c2c(c1)C(=O)c1cc(C)cc(O)c1C2=O,·,0,-27%,·
COC(=O)C1C(=O)C2=C(CC1C)NC(=O)CC2c1ccc(F)cc1 (stereo not given),-11,-1,20%,-3%
CCOC(=O)C1=C(COC(=O)CCc2ccccc2)NC(=O)NC1C (stereo not given),6,·,·,27%
O=S(=O)(c1ccc2c(c1)OCCO2)N1CCC(c2nc3ccccc3[nH]2)CC1,3,2,12%,?
Cc1cc(C)n(CCc2nc(-c3ccc(C)o3)cs2)n1,2,-1,8.9µM*,17%
Cc1nn(CC(=O)NC(=O)NC2CCCCC2C)c(=O)c(C#N)c1C (stereo not given),6,·,·,-1%
CN(Cc1ccccc1)c1ncnc2ccc(Br)cc12,-12,1,11%,18µM*
CCC(=O)NC(=S)NNC(=O)c1ccccc1[N+](=O)[O-],-22,0,10µM*,-2%
SMILES,Giardia kill,FBPA coupling cs,Sfp PPTase inh,ELG1 DNA repair
COc1ccc(NC(=O)c2ccc(Br)o2)cc1,-4,-8,12%,?
COc1ccc(-c2ccc(/C=C3/C(=N)N4C=CSC4=NC3=O)o2)c([N+](=O)[O-])c1,3,-3,-18%,?
COc1ccc(N(C(=O)c2ccco2)C(C(=O)NC2CCCC2)c2cccs2)cc1 (stereo not given),1,10,3%,-16%
COc1ccc(C2=NOC(C(=O)NCc3cccnc3)C2)cc1 (stereo not given),12,-2,15%,-4%
Fc1ccccc1Nc1nc(N2CCOCC2)nc(N2CCOCC2)n1,0,4,12%,5.8µM*
CCOCCCNC(=O)c1cc2c(-c3ccc(Cl)cc3)nn(C)c2s1,-2,0,-7%,21µM*
COc1ccccc1C(=O)COC(=O)c1c(-c2ccccc2)noc1C,-19,·,·,?
Cc1nn(C)c(C)c1NC(=O)CSc1nc(C2CC2)nc2c1cnn2-c1ccccc1,-3,-1,-7%,?
O=c1ccc2cc3c4c(c2o1)CCCN4CCC3,-22,-1,-5%,24%
COc1cc(-c2ccccc2)nc2ccccc12,26,4,0%,-24%
O=C(/C=C/c1cccs1)Nc1scc(-c2ccccc2)c1C(=O)O,?,-24,32µM*,?
CC(=O)Nc1cccc(NC(=O)CSc2nc(C3CC3)nc3ccccc23)c1,2,2,-13%,18µM*
CCOc1ccc(NS(=O)(=O)c2ccc(C(=O)N3CCN(c4ncccn4)CC3)cc2)cc1,9,0,13%,7.3µM*
COc1ccccc1C(=O)N1CCN(c2nc3cc(C)c(C)cc3cc2C#N)CC1,-7,-2,-2%,23µM*
COC(=O)c1c(-c2ccc(C)cc2)csc1NC(=O)Cc1ccc(OC)c(OC)c1,-2,-2,?,?
Cc1ccc(S(=O)(=O)N2CCCCC2)cc1NC(=O)C1CC(=O)N(c2ccc3c(c2)OCCO3)C1 (stereo not given),5,·,·,-16%
Cc1sc(NC(=O)C2CCCCC2C(=O)O)c(C(N)=O)c1-c1ccc(C(C)(C)C)cc1 (stereo not given),6,15,79µM*,?
Cn1nc(-c2ccc(Cl)cc2)nc2c(=O)n(C)c(=O)nc1-2,-103*,-76*,-20%,?
CC(=O)c1ccc([N+](=O)[O-])c(CS(=O)(=O)c2ccc(Cl)cc2)c1,-10,-1,?,0%
CCOc1ccc(Cc2n[nH]c(=S)n2N)cc1,-6,0,56µM*,-14%
CC1=C(C(=O)O)N2C(=O)C(NC(=O)c3nn(C)c(C)c3Cl)C2SC1 (stereo not given),-9,1,11µM*,18%
Cc1ccc(-c2[nH]ncc2/C=N/n2c(C)nc3ccccc3c2=O)cc1,-6,0,-6%,9.2µM*
O=C(O)CC1(c2ccc(F)cc2)C2CC3CC(C2)CC1C3 (stereo not given),3,5,22%,0%
Nc1ncc(Br)cc1S(=O)(=O)NCCC(=O)NCCc1ccc(Cl)cc1,-6,·,8%,-8%
CCc1nc(NCCO)c(C#N)c2c1CSC(C)(C)C2,42,-8,71µM*,?
SMILES,Giardia kill,FBPA coupling cs,Sfp PPTase inh,ELG1 DNA repair
O=C(N/N=C/c1ccc(-c2ccc(S(=O)(=O)Nc3ncccn3)cc2)o1)c1cc2ccccc2cc1O,1,7,50µM*,-8%
COc1ccc(CC(=O)Nc2cccc(-c3nnc(-c4ccco4)o3)c2)cc1,-8,3,-23%,?
CCCCNC(=O)CSc1nc2ccc(N3CCOCC3)cc2c(=O)n1CCc1ccccc1,1,-37*,-7%,?
O=C(c1cc(C(F)(F)F)cc(C(F)(F)F)c1)N1CCC[C@@]2(CCN(c3ccncc3)C2)C1,·,0,-1%,·
O=C(CNC(=O)c1ccccc1O)N/N=C/c1cc(Br)ccc1OC(=O)/C=C/c1ccco1,-13,-2,-13%,4.1µM*
CCOc1cc(C(=S)N2CCCC2)ccc1OCc1ccccc1,-9,0,15%,-27%
COCCn1c(=O)[nH]c(=O)c2c1nc(-c1ccc(-c3ccc(Cl)cc3[N+](=O)[O-])o1)n2Cc1ccccc1,10,-30,?,13µM*
